Assay results: PubChem BioAssay (NCATS)
Records with an inconclusive call do not appear. Calls of active or inactive are those of the source. Calls come from the whole dose curve; as a rule, active = well fitted cell-killing curve with a large enough effect; inconclusive = small, poorly fitted or top-dose-only effect, or effect the other way; inactive = flat fitted curve, though single readings scatter. Where a SMILES comes first, the peptide text is derived from it. The star is where a group is joined. Hexanoyl = CCCCCC(=O)*

Assays:
Assay in all cases: Primary qHTS to identify gynecologic anti-cancer compounds using libraries of approved drugs and bioactive compounds (AID 1345084); note: nearly all actives have a fitted effect of over 55% in size
Details in all cases: Gynecologic cancer cell panel viability, ATPlite luminescence, 48 h; series mostly up to 57.5 µM
[1] = test system: PA-1
Summary of the method: (§1)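 Measured: luminescence after ATPlite addition (15 min, RT). Exposure: 48 h, 37 C, 5% CO2.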

[2] = test system: Tov-21-G
Summary of the method: as §1

[3] = test system: Tov112D
Summary of the method: as §1
% is set by controls: 0 for no effect and ±100 for the full control effect.

CC1(C)CC(NC(=O)C(=O)Nc2ccc(Cl)cc2)CC(C)(C)N1
inactive: Potency [1] | Potency [2] | Potency [3]

CC1CCC23COC(=O)C2=CC(O)CC3C1(C)CCc1ccoc1 (configuration not stated)
inactive: Potency [1] | Potency [2] | Potency [3]

C=C1Cc2c(Cl)cc3[nH]c4c5c3c2[C@@]2(O)[C@@H]1C[C@@H]2C(C)(C)O[C@H]5C1CC[C@@]2(O)[C@@]35O[C@@H]3[C@H]3OC(C)(C)[C@H]3O[C@H]5CC[C@]2(C)[C@@]41C (some centres not stated)
inactive: Potency [1] | Potency [2] | Potency [3]

Cc1ccc(-c2c(-c3nn(C)c4ncnc(N5CCC(N6CCCCC6)C5)c34)cnn2C)cc1 (configuration not stated)
inactive: Potency [1] | Potency [2] | Potency [3]

COC(=O)C1=CO[C@@H](O[C@@H]2O[C@H](CO)[C@@H](O)[C@H](O)[C@H]2O)[C@H]2[C@@H]1[C@H](O)[C@H](O)[C@]2(C)O
inactive: Potency [1] | Potency [2] | Potency [3]

C=C(CO)C(=O)O[C@H]1C[C@@]23O[C@@H]2CC/C(=C/[C@H]2OC(=O)C(=C)[C@H]12)CO[C@H]3O
inactive: Potency [1] | Potency [2] | Potency [3]

NC(=O)C(O[C@@H]1O[C@H](CO[C@@H]2O[C@H](CO)[C@@H](O)[C@H](O)[C@H]2O)[C@@H](O)[C@H](O)[C@H]1O)c1ccccc1 (some centres not stated)
inactive: Potency [1] | Potency [2] | Potency [3]

CC1=C[C@H](O)[C@H]2C(C)(C)CCC[C@]2(C)[C@@]1(O)CO
inactive: Potency [1] | Potency [2] | Potency [3]

Cn1cc(-c2c[nH]c3ncnc(N4CCOCC4)c23)cn1
inactive: Potency [1] | Potency [2] | Potency [3]

Cc1c(C)c(NCC(=O)N(C)C2CCN(Cc3ccc(C(N)=O)cc3)CC2)c(C)c(C)c1N
inactive: Potency [1] | Potency [2] | Potency [3]

C/C=C(\C)C(=O)OC[C@H]1O[C@@H](O[C@H]2[C@@H](O[C@H]3O[C@H](CO)[C@@H](O)[C@H](O)[C@H]3O[C@@H]3O[C@H](CO)[C@@H](O)[C@H](O)[C@H]3O)O[C@H](COC(=O)/C(C)=C/C)[C@@H](O)[C@@H]2O)[C@H](O)[C@@H](O)[C@@H]1O
inactive: activity change, negative = cytotoxicity [1] 4.96% [at 11.6 µM] | activity change, negative = cytotoxicity [2] -10% [at 11.6 µM] | activity change, negative = cytotoxicity [3] -8.88% [at 11.6 µM]

CC(=O)O[C@@H]1[C@H](O[C@@H]2O[C@H](CO)[C@@H](O)[C@H](O)[C@H]2O)[C@@H](O[C@@H]2O[C@@H](C)[C@H](O)[C@@H](O[C@@H]3O[C@H](CO)[C@@H](O)[C@H](O)[C@H]3O)[C@H]2O)[C@H](OC(=O)[C@]23CCC(C)(C)C[C@H]2C2=CCC4[C@@]5(C)C[C@H](O)[C@H](O[C@@H]6O[C@H](C(=O)O)[C@@H](O)[C@H](O)[C@H]6O)[C@@](C)(C(=O)O)C5CC[C@@]4(C)[C@]2(C)CC3)O[C@@H]1C (some centres not stated)
inactive: activity change, negative = cytotoxicity [1] 1.9% [at 6.55 µM] | activity change, negative = cytotoxicity [2] 0.569% [at 6.55 µM] | activity change, negative = cytotoxicity [3] 7.58% [at 6.55 µM]

O=C(O)c1ccncc1Nc1nn(CCN2CCC(F)(F)CC2)c2ccc(F)cc12
inactive: Potency [1] | Potency [2] | Potency [3]

CC1(C)CC[C@]2(C(=O)O)CC[C@]3(C)C(=CCC4[C@@]5(C)CC[C@H](O[C@@H]6O[C@H](C(=O)O)[C@@H](O)[C@H](O[C@@H]7O[C@H](CO)[C@H](O)[C@H](O)[C@H]7O)[C@H]6O[C@@H]6O[C@H](CO)[C@@H](O)[C@H](O)[C@H]6O)C(C)(C)C5CC[C@]43C)[C@@H]2C1 (some centres not stated)
inactive: activity change, negative = cytotoxicity [1] 2.41% [at 6.55 µM] | activity change, negative = cytotoxicity [2] -6.57% [at 6.55 µM] | activity change, negative = cytotoxicity [3] -3.27% [at 6.55 µM]

CCCCCC(=O)N1CCC[C@H]1C(=O)N[C@@H](Cc1ccc(O)cc1)C(=O)OC (Hexanoyl-Pro-Tyr-OMe)
inactive: Potency [1] | Potency [2] | Potency [3]

Nc1nc2c(nc(Sc3ccc(Cl)cc3)n2[C@@H]2O[C@@H]3COP(=O)(O)O[C@H]3[C@H]2O)c(=O)[nH]1
inactive: Potency [1] | Potency [2] | Potency [3]

C[C@@H]1C[C@@H](O)[C@@]23CO[C@]2(CO)C[C@@H](O)CC3[C@@]12CC(c1ccoc1)OC2=O (some centres not stated)
inactive: Potency [1] | Potency [2] | Potency [3]

C=CC1(C)C=C2CC[C@H]3[C@@](C)(C(=O)O)CCC[C@]3(C)C2CC1 (some centres not stated)
inactive: Potency [1] | Potency [2] | Potency [3]

CC1(C)CC[C@]2(C(=O)OC3OC(CO)C(O)C(O)C3O)CC[C@]3(C)C(=CCC4[C@@]5(C)C[C@@H](O)[C@H](OC6OC(C(=O)O)C(O)C(O)C6O)C(C)(C)C5CC[C@]43C)[C@@H]2C1 (some centres not stated)
inactive: activity change, negative = cytotoxicity [1] 4.09% [at 11.6 µM] | activity change, negative = cytotoxicity [2] 3.24% [at 11.6 µM] | activity change, negative = cytotoxicity [3] 0.489% [at 11.6 µM]
